From PubChem BioAssay (Tox21)
Results filed as inconclusive are left out. The source made the active and inactive calls. Unless noted, calls follow the shape of the dose curve; as a rule, active = well fitted curve in the direction sought with a large enough effect in the repeat runs; inconclusive = weak or mixed curves; inactive = no such curve, though single readings can be large; an effect the other way counts as inactive or inconclusive.

How the values were obtained:
[1] = molecular target: Retinoic acid receptor RXR-alpha (Homo sapiens) (UniProt P19793); assay: qHTS assay to identify small molecule agonists of the RXR signaling pathway (AID 1159527; calls by dose curve; also: nearly all actives have a fitted effect of over 35% in size); details: HEK293T RXRa-UAS-bla, beta-lactamase ratio, 16 h; series mostly up to 76.8 µM
In short: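 GeneBLAzer RXR-alpha-UAS-bla HEK 293T cells in medium with 2% charcoal-stripped FBS, pre-incubated 5 hr at 37 C, then exposed to compounds 16 hr. Beta-lactamase reporter read by FRET substrate, 2 hr room temperature, 460/530 nm emission.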

[2] = qHTS assay to identify small molecule agonists of the RXR signaling pathway - cell viability counter screen (AID 1159529); details: RXR-alpha-bla HEK293T viability, CellTiter-Glo, 16 h; series mostly up to 76.8 µM; also: nearly all actives have a fitted effect of over 50% in size
In short: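 RXR-alpha-UAS-bla HEK 293T cells in medium with 2% charcoal-stripped FBS were preincubated 5 hr, then exposed to compounds for 16 hr at 37 C. Viability was read as CellTiter-Glo luminescence after 30 min at room temperature.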

[3] = qHTS assay to identify small molecule antagonists of the retinoid acid receptor (RAR) signaling pathway - cell viability counter screen (AID 1159551); details: C3RL4 cells viability, ATP luminescence (CellTiter-Glo), 6 h; series mostly up to 92.4 µM; also: nearly all actives have a fitted effect of over 35% in size
In short: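 In this counter screen, the RARE-luciferase line C3RL4 was exposed for 6 h at 37 C and 5% CO2 to compounds with retinol at 1 uM final. Cellular ATP, read by luminescence, served as the viability measure.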

[4] = qHTS assay to identify small molecule antagonists of the retinoic acid receptor (RAR) signaling pathway (AID 1159552; also: nearly all actives have a fitted effect of over 50% in size); details: C3RL4 RARE luciferase reporter, retinol-stimulated, 6 h; series mostly up to 92.4 µM
In short: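 RARE-luc C3RL4 cells; cpds + 1 uM (final) retinol, 6 hr, 37 C/5% CO2; luciferase reagent, 30 min RT, luminescence readout. Inhibitors of retinol-driven signal scored.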

[5] = qHTS assay to identify small molecule agonists of the retinoic acid receptor (RAR) signaling pathway (AID 1159553); details: C3RL4 RARE luciferase reporter, agonist, 6 h; series mostly up to 73.3 µM
In short: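 In this cell-based screen, 1,000 C3RL4 cells per well were cultured overnight, dosed with test chemicals in DMSO for 6 hr, and assessed for RARE luciferase luminescence.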

[6] = qHTS assay to identify small molecule antagonists of the estrogen related receptor (ERR) signaling pathway from Tox21 library - cell viability counter screen (AID 1224834); details: ERR reporter cells viability, CellTiter-Fluor, 17.5 h; series mostly up to 92.4 µM; also: nearly all actives have a fitted effect of over 30% in size
In short: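 Counter screen run in ERR cells (2,000 cells/well): cells pre-incubated 6 h, then treated with compounds for 17.5 h at 37 C. Fluorescence was read 30 min after CellTiter-Fluor addition.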

[7] = molecular target: Luciferin 4-monooxygenase (Photinus pyralis) (UniProt P08659); assay: qHTS assay to identify small molecule inhibitors of firefly luciferase (AID 1224835); also: nearly all actives have a fitted effect of over 25% in size; also: potency is read from the fitted curve at half-maximal effect; details: purified P. pyralis luciferase, luminescence inhibition; series mostly up to 115 µM
In short: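 Inhibition of purified Photinus luciferase is measured by luminescence. Substrate levels (D-luciferin, ATP) sit at their KM values. Each compound is tested in a concentration series.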

[8] = qHTS assay to identify small molecule agonists of the constitutive androstane receptor (CAR) signaling pathway - cell viability counter screen (AID 1224836); details: HepG2-CYP2B6-hCAR viability, CellTiter-Fluor, 23 h, PK11195 added to every well; series mostly up to 92.4 µM; also: nearly all actives have a fitted effect of over 45% in size
In short: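 HepG2 cells stably carrying hCAR and a CYP2B6-2.2kb reporter were plated 4 h, then given compounds at 15 concentrations plus PK11195 (final 0.75 uM). After 23 h at 37 C, viability was read by CellTiter-Fluor fluorescence.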

[9] = qHTS assay to identify small molecule antagonists of the constitutive androstane receptor (CAR) signaling pathway - cell viability counter screen (AID 1224837); details: HepG2-CYP2B6-hCAR viability, CellTiter-Fluor, 23 h, co-treated with 50 nM CITCO; series mostly up to 92.4 µM; also: nearly all actives have a fitted effect of over 45% in size
In short: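 CITCO at 50 nM final was added alongside compounds (15 concentrations) to double-stable hCAR/CYP2B6-2.2kb HepG2 cells. Following 23 hr at 37 C, cell viability was quantified by CellTiter-Fluor fluorescence intensity.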

[10] = molecular target: Nuclear receptor subfamily 1 group I member 3 (Homo sapiens) (UniProt Q14994); assay: qHTS assay to identify small molecule antagonists of the constitutive androstane receptor (CAR) signaling pathway (AID 1224838); details: HepG2-CYP2B6-hCAR luciferase, CITCO-stimulated, 24 h; series mostly up to 92.4 µM; also: nearly all actives have a fitted effect of over 40% in size
In short: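 Inhibition of CITCO-driven (50 nM final) CYP2B6 reporter expression is measured in HepG2 cells stably carrying hCAR. Fifteen compound concentrations are applied for 24 h at 37 C, followed by luciferase luminescence.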

[11] = molecular target: Nuclear receptor subfamily 1 group I member 3 (Homo sapiens) (UniProt Q14994); assay: qHTS assay to identify small molecule agonists of the constitutive androstane receptor (CAR) signaling pathway (AID 1224839); details: HepG2 hCAR CYP2B6-luciferase, agonist mode, 24 h; series mostly up to 92.4 µM; also: nearly all actives have a fitted effect of over 15% in size
In short: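 HepG2 cells stably expressing hCAR and a CYP2B6-2.2kb luciferase reporter were treated with compounds at 15 concentrations plus 0.75 uM PK11195 (final) for 24 h at 37 C; luminescence was read after ONE-Glo addition.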

[12] = qHTS assay to identify small molecule antagonists of the estrogen related receptor signaling pathway with the pleiotropic PPARgamma coactivator (PGC) from Tox21 10K library (AID 1224841; call rule not given here; also: actives are mostly falling curves and most rising ones were filed inactive; nearly all actives have a fitted effect of over 50% in size; also: potency is read from the fitted curve at half-maximal effect); details: PGC/ERR reporter cell line, ONE-Glo luciferase, 18 h; series mostly up to 92.4 µM
In short: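 One-Glo luminescence, measured after half an hour at room temperature, quantified reporter output of PGC/ERR cells. These had been plated at 2,000 per well, incubated 6 h, dosed with compounds in DMSO, then kept 18 h at 37 C.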

[13] = qHTS assay to identify small molecule agonists of the estrogen related receptor signaling pathway with the pleiotropic PPARgamma coactivator (PGC) from Tox21 10K library (AID 1224842); details: PGC/ERR reporter cell line, luciferase ONE-Glo, 18 h; series mostly up to 92.4 µM; also: nearly all actives have a fitted effect of over 15% in size
In short: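 Luminescence from One-Glo (30 min, room temperature) measured after PGC/ERR cells had 18 h at 37 C with pinned compound (23 nL in DMSO). Cells had been seeded at 2,000 per well and pre-incubated 6 h.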

[14] = qHTS assay to identify small molecule antagonists of the estrogen related receptor signaling pathway with the pleiotropic PPARgamma coactivator (PGC) from Tox21 10K library - cell viability counter screen (AID 1224840; active = well fitted cell-killing curve with a large enough effect in the repeat runs, not every such curve was filed as active; also: nearly all actives have a fitted effect of over 40% in size); details: PGC/ERR reporter cells viability, CellTiter-Fluor, 17.5 h; series mostly up to 92.4 µM
In short: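 Readout: fluorescence intensity from CellTiter-Fluor after 30 min at 37 C/5% CO2. Preceded by 17.5 h treatment of PGC/ERR cells with DMSO-dissolved compounds, added 6 h post-seeding.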

[15] = qHTS assay to identify small molecule antagonists of the estrogen related receptor (ERR) signaling pathway - cell viability counter screen (AID 1224818); details: ERR reporter cell line viability counter screen; series mostly up to 46.1 µM
In short: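 Viability of ERR cells, CellTiter-Fluor fluorescence; 17.5 h compound exposure at 37 C, DMSO vehicle; 30 min reagent incubation at 37 C/5% CO2.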

[16] = qHTS assay to identify small molecule antagonists of the estrogen related receptor signaling pathway with the pleiotropic PPARgamma coactivator (PGC) cell viability counter screen (AID 1224822); details: ERR/PGC reporter cell line viability counter screen; series mostly up to 46.1 µM
In short: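 17.5 h compound treatment of PGC/ERR cells at 37 C; readout CellTiter-Fluor fluorescence; run alongside the PGC/ERR antagonist screen to flag cytotoxic compounds.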

Measured: Potency

Sequence of Nuclear receptor subfamily 1 group I member 3 (Homo sapiens) (Q14994 whole entry, looked up): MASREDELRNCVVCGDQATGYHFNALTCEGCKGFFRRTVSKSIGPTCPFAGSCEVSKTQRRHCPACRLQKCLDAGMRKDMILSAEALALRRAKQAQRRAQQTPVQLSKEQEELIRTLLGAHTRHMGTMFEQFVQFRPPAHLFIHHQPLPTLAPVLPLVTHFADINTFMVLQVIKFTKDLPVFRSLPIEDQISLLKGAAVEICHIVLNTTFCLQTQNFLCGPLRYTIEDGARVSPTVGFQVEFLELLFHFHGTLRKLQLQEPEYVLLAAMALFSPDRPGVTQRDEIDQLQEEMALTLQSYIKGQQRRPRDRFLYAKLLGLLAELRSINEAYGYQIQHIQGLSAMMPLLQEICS
Sequence of Luciferin 4-monooxygenase (Photinus pyralis) (P08659 whole entry, looked up): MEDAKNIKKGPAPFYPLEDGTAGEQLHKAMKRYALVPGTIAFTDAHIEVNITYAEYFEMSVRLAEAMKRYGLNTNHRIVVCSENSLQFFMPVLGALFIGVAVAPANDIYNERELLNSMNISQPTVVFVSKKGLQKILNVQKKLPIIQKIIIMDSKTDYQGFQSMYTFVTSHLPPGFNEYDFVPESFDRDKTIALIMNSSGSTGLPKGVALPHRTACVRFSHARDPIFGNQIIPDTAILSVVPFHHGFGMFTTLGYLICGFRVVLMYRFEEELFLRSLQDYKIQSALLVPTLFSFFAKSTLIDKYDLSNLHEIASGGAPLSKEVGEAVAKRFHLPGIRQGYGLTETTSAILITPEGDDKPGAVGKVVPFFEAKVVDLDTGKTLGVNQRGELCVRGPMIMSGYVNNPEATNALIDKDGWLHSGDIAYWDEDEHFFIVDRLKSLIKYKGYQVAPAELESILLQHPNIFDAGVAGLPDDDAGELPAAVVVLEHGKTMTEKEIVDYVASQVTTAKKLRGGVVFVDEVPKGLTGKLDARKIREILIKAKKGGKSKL
Sequence of Retinoic acid receptor RXR-alpha (Homo sapiens) (P19793 whole entry, looked up): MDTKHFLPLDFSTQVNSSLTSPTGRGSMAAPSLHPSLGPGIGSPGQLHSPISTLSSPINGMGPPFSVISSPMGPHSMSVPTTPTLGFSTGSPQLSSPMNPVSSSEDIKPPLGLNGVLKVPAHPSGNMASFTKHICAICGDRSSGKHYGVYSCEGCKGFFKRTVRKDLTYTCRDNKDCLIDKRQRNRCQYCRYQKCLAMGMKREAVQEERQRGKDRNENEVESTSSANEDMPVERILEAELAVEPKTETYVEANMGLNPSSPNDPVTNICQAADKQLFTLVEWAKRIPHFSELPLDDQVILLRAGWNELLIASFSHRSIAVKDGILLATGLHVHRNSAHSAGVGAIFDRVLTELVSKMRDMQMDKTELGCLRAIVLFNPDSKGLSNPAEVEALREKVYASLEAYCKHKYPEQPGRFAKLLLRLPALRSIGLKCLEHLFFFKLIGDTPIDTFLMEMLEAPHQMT

Cc1cc(OI)c(C(C)C)cc1-c1cc(C(C)C)c(OI)cc1C
not listed: [12] | [13] | [14] | [15] | [16]
inactive: all other assays above

CN1C(=O)CC(C)(c2ccccc2)C1=O (centres undefined)
not listed: [8] | [10] | [14] | [15] | [16]
inactive: all other assays above

c1ccc(COCc2ccccc2)cc1
not listed: [15] | [16]
inactive: all other assays above

CC(=O)[C@H]1CC[C@H]2[C@@H]3C[C@H](C)C4=CC(=O)CC[C@]4(C)[C@H]3[C@@H](O)C[C@]12C
not listed: [4] | [11] | [13] | [15] | [16]
inactive: all other assays above

CCCCC(CC)COC(=O)COc1ccc(Cl)cc1C (centres undefined)
not listed: [4] | [5] | [12] | [13] | [15] | [16]
inactive: all other assays above

CC1=CC(=O)CC(C)(C)C1(O)/C=C/C(C)=C\C(=O)O (centres undefined)
not listed: [7] | [15] | [16]
inactive: all other assays above

Cc1ccccc1N1C(=O)c2cc(S(N)(=O)=O)c(Cl)cc2NC1C (centres undefined)
inactive: [1] | [2] | [3] | [15] | [16] | [6] | [8] | [9] | [14]

CC(C)OCC1CO1 (centres undefined)
not listed: [5] | [14] | [15] | [16]
inactive: all other assays above

O=C(CCC1CCN(Cc2ccccc2)CC1)c1ccc2c(c1)NCCCC2
active: [12] 18.8 µM
not listed: [6] | [10] | [11] | [15] | [16]
inactive: all other assays above

COC(=O)c1cc(Cl)ccc1NS(=O)(=O)C(F)(F)F
not listed: [5] | [10] | [15] | [16]
inactive: all other assays above

CCCCCCCC/C=C\CCCCCCCC(=O)OC(CO)CO
not listed: [4] | [12] | [13] | [15] | [16]
inactive: all other assays above

CC(C)C(=O)O
not listed: [5] | [10] | [12] | [13] | [15] | [16]
inactive: all other assays above

CO[C@H]1O[C@H](CO)[C@@H](O)[C@H](O)[C@H]1O
not listed: [7] | [8] | [14] | [15] | [16]
inactive: all other assays above

CCCCCCCCSCCO
active: [7] 71 µM
not listed: [15] | [16]
inactive: all other assays above

CCCCC(CC)CNCC(CC)CCCC (centres undefined)
not listed: [15] | [16]
inactive: all other assays above

C[N+]1(C)CCC(=C(c2ccccc2)c2ccccc2)CC1
not listed: [15] | [16]
inactive: all other assays above

COc1cc2[nH]c(=O)[nH]c(=O)c2cc1OC
not listed: [8] | [15] | [16]
inactive: all other assays above

C[Si]1(C)O[Si](C)(C)O[Si](C)(C)O1
not listed: [13] | [15] | [16]
inactive: all other assays above
